Source: PubChem BioAssay (EPA / NIEHS)
More than one record can exist for a structure, and the calls need not agree. Activity calls are given as the source filed them. How the source made its calls: active means hit-call score of the fitted dose curve at least 0.9, where 1 is the maximum; inactive means score below 0.9.

Key:
Conditions in all cases: mRNA level, 48 h; actives raise or lower the signal
CYP2C8 (gene 1558) = assay: LTEA_HepaRG_CYP2C8: Life Technologies and Expression Analysis (LTEA) Assay for CYP2C8 using HepaRG (AID 2283483)
Summary of the method: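 Differentiated HepaRG cells in serum-free induction medium exposed 48 h in duplicate to 8 half-log concentrations from 100 uM in 0.5% DMSO. CYP2C8 mRNA by qRT-PCR normalized to ACTB, GAPDH, POLR2A; bidirectional fit versus DMSO.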

CYP2C9 (gene 1559) = assay: LTEA_HepaRG_CYP2C9: Life Technologies and Expression Analysis (LTEA) Assay for CYP2C9 using HepaRG (AID 2283484)
Summary of the method: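 Differentiated human HepaRG cells in serum-free induction medium were exposed 48 h to chemicals in 8-point half-log series from 100 uM (0.5% DMSO), in duplicate. CYP2C9 mRNA was measured by qRT-PCR, normalized to ACTB/GAPDH/POLR2A, with bidirectional fitting versus DMSO.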

CYP2E1 (gene 1571) = assay: LTEA_HepaRG_CYP2E1: Life Technologies and Expression Analysis (LTEA) Assay for CYP2E1 using HepaRG (AID 2283485)
Summary of the method: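 HepaRG cells in serum-free induction medium exposed 48 h to test chemicals, 8 half-log concentrations up to 100 uM in 0.5% DMSO, duplicate. CYP2E1 mRNA by qRT-PCR, normalized to ACTB, GAPDH, POLR2A; bidirectional fit versus DMSO.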

CYP4A11 (gene 1579) = assay: LTEA_HepaRG_CYP4A11: Life Technologies and Expression Analysis (LTEA) Assay for CYP4A11 using HepaRG (AID 2283486)
Summary of the method: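 HepaRG, 48 h chem exposure, 8 conc (100 uM top, half-log), 0.5% DMSO vehicle; qRT-PCR readout, housekeeping-gene normalized; bidirectional curve fit vs DMSO baseline.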

[1] = read-out: Cytochrome P450 3A4 (Homo sapiens) (UniProt P08684); assay: LTEA_HepaRG_CYP3A4: Life Technologies and Expression Analysis (LTEA) Assay for CYP3A4 using HepaRG (AID 2283487)
Summary of the method: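 Differentiated HepaRG cells, plated 48 h, then dosed 48 h in serum-free induction medium with 0.5% DMSO, 8 half-log concentrations up to 100 uM, duplicate. CYP3A4 mRNA by qRT-PCR, normalized to ACTB/GAPDH/POLR2A; bidirectional fit versus DMSO.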

[2] = read-out: DNA damage-inducible transcript 3 (DDIT3), DDIT3 (gene 1649); assay: LTEA_HepaRG_DDIT3: Life Technologies and Expression Analysis (LTEA) Assay for DNA damage-inducible transcript 3 (DDIT3) using HepaRG (AID 2283488)
Summary of the method: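 Differentiated human HepaRG cells in serum-free induction medium were exposed in duplicate for 48 h to 8 concentrations (top 100 uM, half-log steps, 0.5% DMSO). DDIT3 mRNA measured by TaqMan qRT-PCR, normalized to ACTB/GAPDH/POLR2A; bidirectional fit versus DMSO.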

[3] = read-out: Pro-epidermal growth factor (Homo sapiens) (UniProt P01133); assay: LTEA_HepaRG_EGF: Life Technologies and Expression Analysis (LTEA) Assay for Epidermal growth factor (EGF) using HepaRG (AID 2283489)
Summary of the method: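 HepaRG, 48 h dosing, 100 uM top, half-log x8, 0.5% DMSO. Readout: TaqMan qRT-PCR (Fluidigm array), housekeeping-normalized. Gain or loss of signal fit vs DMSO.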

[4] = read-out: Early growth response protein 1 (EGR1) transcription factor, EGR1 (gene 1958); assay: LTEA_HepaRG_EGR1: Life Technologies and Expression Analysis (LTEA) Assay for Early growth response protein 1 (EGR1) transcription factor using HepaRG (AID 2283490)
Summary of the method: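 Differentiated HepaRG cells in serum-free induction medium exposed 48 hours, duplicate, to 8 half-log concentrations up to 100 uM in 0.5% DMSO. EGR1 mRNA measured by TaqMan qRT-PCR, normalized to ACTB, GAPDH, POLR2A; bidirectional fit versus DMSO.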

[5] = read-out: Ezrin (EZR), EZR (gene 7430); assay: LTEA_HepaRG_EZR: Life Technologies and Expression Analysis (LTEA) Assay for Ezrin (EZR) using HepaRG (AID 2283491)
Summary of the method: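 EZR transcript levels came from Fluidigm qRT-PCR and were normalized to three housekeeping genes after 48 h chemical exposure of HepaRG cells. Dosing used an 8-point half-log series with a 100 uM top concentration in 0.5% DMSO, tested in duplicate; both directions were fitted versus vehicle.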

[6] = read-out: Cytochrome P450 3A7 (Homo sapiens) (UniProt P24462); assay: LTEA_HepaRG_CYP3A7: Life Technologies and Expression Analysis (LTEA) Assay for CYP3A7 using HepaRG (AID 2283492)
Summary of the method: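 Human HepaRG liver cells, 48 h post-plating, switched to serum-free induction medium and exposed in duplicate for 48 h. Dosing: 100 uM top, half-log dilutions, 8 points, 0.5% DMSO vehicle. Read-out: CYP3A7 mRNA, gain or loss fitted against DMSO baseline.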

[7] = read-out: Fatty Acid-Binding Protein 1 (FABP1), FABP1 (gene 2168); assay: LTEA_HepaRG_FABP1: Life Technologies and Expression Analysis (LTEA) Assay for Fatty Acid-Binding Protein 1 (FABP1) using HepaRG (AID 2283494)
Summary of the method: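 Differentiated human HepaRG cells exposed 48 h in serum-free induction medium to eight half-log concentrations up to 100 uM (0.5% DMSO), duplicate. FABP1 mRNA by qRT-PCR, normalised to ACTB, GAPDH, POLR2A; bidirectional fitting against DMSO.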

[8] = read-out: Cytochrome P450 7A1 (Homo sapiens) (UniProt P22680); assay: LTEA_HepaRG_CYP7A1: Life Technologies and Expression Analysis (LTEA) Assay for Cytochrome P450 7A1 (CYP7A1) using HepaRG (AID 2283496)
Summary of the method: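 Gene expression endpoint in human HepaRG liver cells treated for 48 h with test chemicals (up to 100 uM, 0.5% DMSO). Values come from bidirectional concentration-response fitting versus DMSO.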

[9] = read-out: Glutathione S-Transferase (GSTA2), GSTA2 (gene 2939); assay: LTEA_HepaRG_GSTA2: Life Technologies and Expression Analysis (LTEA) Assay for Glutathione S-Transferase (GSTA2) using HepaRG (AID 2283497)
Summary of the method: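 Differentiated human HepaRG cells were exposed in duplicate for 48 h in serum-free induction medium, 8 points from 100 uM top in half-log steps, 0.5% DMSO. GSTA2 mRNA was measured by TaqMan qRT-PCR, normalized to ACTB, GAPDH and POLR2A; bidirectional fit versus DMSO.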

[10] = read-out: growth arrest and DNA damage 45 (GADD45G), GADD45G (gene 10912); assay: LTEA_HepaRG_GADD45G: Life Technologies and Expression Analysis (LTEA) Assay for growth arrest and DNA damage 45 (GADD45G) using HepaRG (AID 2283499)
Summary of the method: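 Gain or loss of GADD45G mRNA, quantified by TaqMan qRT-PCR against three housekeeping genes, is fitted in both directions relative to 0.5% DMSO. Human HepaRG cultures receive test chemical for 48 h at up to 100 uM.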

[11] = read-out: Glutamate-cysteine ligase regulatory (GCLM), GCLM (gene 2730); assay: LTEA_HepaRG_GCLM: Life Technologies and Expression Analysis (LTEA) Assay for Glutamate-cysteine ligase regulatory (GCLM) using HepaRG (AID 2283500)
Summary of the method: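 Differentiated human HepaRG cells exposed 48 h in serum-free induction medium to 8-point half-log concentrations (top 100 uM, 0.5% DMSO), in duplicate. GCLM mRNA quantified by qRT-PCR, normalized to ACTB, GAPDH, POLR2A; bidirectional fitting versus DMSO.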

[12] = read-out: Heat shock 70 kDa protein 1 (HSPA1A), gene 3303; assay: LTEA_HepaRG_HSPA1A: Life Technologies and Expression Analysis (LTEA) Assay for Heat shock 70 kDa protein 1 (HSPA1A) using HepaRG (AID 2283502)
Summary of the method: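 Differentiated human HepaRG cells in serum-free induction medium were exposed in duplicate for 48 h to eight concentrations (top 100 uM, half-log steps, 0.5% DMSO). HSPA1A mRNA was quantified by qRT-PCR, normalized to ACTB, GAPDH and POLR2A, and fitted bidirectionally against DMSO.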

CYP3A5 (gene 1577) = assay: LTEA_HepaRG_CYP3A5: Life Technologies and Expression Analysis (LTEA) Assay for CYP3A5 using HepaRG (AID 2283493)
Summary of the method: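 Differentiated HepaRG cells in serum-free induction medium were dosed 48 h with test chemicals (8-point half-log series, top 100 uM, 0.5% DMSO, duplicate). CYP3A5 mRNA measured by qRT-PCR, normalized to ACTB, GAPDH, POLR2A; bidirectional fit versus DMSO.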

[13] = read-out: Cytochrome P450 4A22 (Homo sapiens) (UniProt Q5TCH4); assay: LTEA_HepaRG_CYP4A22: Life Technologies and Expression Analysis (LTEA) Assay for Cytochrome P450 4A22 (CYP4A22) using HepaRG (AID 2283495)
Summary of the method: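 Readout is CYP4A22 transcript induction or loss, quantified by qRT-PCR and normalized to ACTB, GAPDH and POLR2A. Human HepaRG cells receive test chemicals for 48 h at eight half-log concentrations from 100 uM in 0.5% DMSO.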

[14] = read-out: Glutamate-cysteine ligase catalytic (GCLC), GCLC (gene 2729); assay: LTEA_HepaRG_GCLC: Life Technologies and Expression Analysis (LTEA) Assay for Glutamate-cysteine ligase catalytic (GCLC) using HepaRG (AID 2283498)
Summary of the method: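 Differentiated HepaRG cells exposed 48 h in serum-free induction medium, eight-point half-log series topping at 100 uM in 0.5% DMSO, duplicates. GCLC mRNA by qRT-PCR normalized to ACTB, GAPDH and POLR2A, fitted bidirectionally versus DMSO.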

Cytochrome P450 3A4 (Homo sapiens), sequence (P08684 whole entry, looked up): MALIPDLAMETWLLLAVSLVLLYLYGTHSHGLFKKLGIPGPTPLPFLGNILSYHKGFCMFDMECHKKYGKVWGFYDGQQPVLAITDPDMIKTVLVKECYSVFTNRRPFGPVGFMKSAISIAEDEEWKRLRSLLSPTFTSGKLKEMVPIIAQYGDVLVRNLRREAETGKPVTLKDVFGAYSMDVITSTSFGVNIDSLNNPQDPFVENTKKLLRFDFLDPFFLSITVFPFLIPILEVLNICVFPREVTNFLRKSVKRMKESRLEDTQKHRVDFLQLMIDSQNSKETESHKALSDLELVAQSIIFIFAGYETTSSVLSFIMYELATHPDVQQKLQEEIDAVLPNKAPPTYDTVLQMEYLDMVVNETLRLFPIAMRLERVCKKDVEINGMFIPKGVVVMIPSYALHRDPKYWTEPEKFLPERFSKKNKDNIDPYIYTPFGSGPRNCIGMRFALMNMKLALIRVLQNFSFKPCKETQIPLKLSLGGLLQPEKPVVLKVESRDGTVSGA
Cytochrome P450 3A7 (Homo sapiens), sequence (P24462 whole entry, looked up): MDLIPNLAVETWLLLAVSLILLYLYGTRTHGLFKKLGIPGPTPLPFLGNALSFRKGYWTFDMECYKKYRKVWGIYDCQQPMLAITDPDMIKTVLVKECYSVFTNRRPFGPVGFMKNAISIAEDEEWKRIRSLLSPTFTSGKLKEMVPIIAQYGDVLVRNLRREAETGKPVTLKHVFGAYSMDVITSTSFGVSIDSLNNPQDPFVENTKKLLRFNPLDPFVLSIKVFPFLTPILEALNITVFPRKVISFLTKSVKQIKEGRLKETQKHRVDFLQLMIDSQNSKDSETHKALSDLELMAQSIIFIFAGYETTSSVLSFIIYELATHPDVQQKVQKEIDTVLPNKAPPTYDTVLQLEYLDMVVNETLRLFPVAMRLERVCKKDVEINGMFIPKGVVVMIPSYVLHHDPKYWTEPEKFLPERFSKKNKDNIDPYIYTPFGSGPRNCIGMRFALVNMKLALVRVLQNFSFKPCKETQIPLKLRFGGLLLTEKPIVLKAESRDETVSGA

SMILES: CN(C)[C@@H]1C(=O)C(C(N)=O)=C(O)[C@@]2(O)C(=O)C3=C(O)c4c(O)cccc4[C@@](C)(O)[C@H]3[C@H](O)[C@@H]12
- outcome (CYP2C8 (gene 1558)): inactive
- outcome (CYP2C9 (gene 1559)): inactive
- AC50 (CYP2E1 (gene 1571)): 50 µM (active)
- outcome (CYP2E1 (gene 1571)): inactive
- AC50 (CYP4A11 (gene 1579)): 38.6 µM (active)
- outcome (CYP4A11 (gene 1579)): inactive
- outcome [1]: inactive
- outcome [2]: inactive
- outcome [3]: inactive
- outcome [4]: inactive
- outcome [5]: inactive
- outcome [6]: inactive
- outcome [7]: inactive
- outcome [8]: inactive
- outcome [9]: inactive
- outcome [10]: inactive
- outcome [11]: inactive
- outcome [12]: inactive

SMILES: CCOP(=S)(Oc1cnc(C(C)(C)C)nc1)OC(C)C (stereo not given)
- outcome (CYP2C8 (gene 1558)): inactive
- outcome (CYP2C9 (gene 1559)): inactive
- AC50 (CYP2E1 (gene 1571)): 26.8 µM (active)
- AC50 (CYP4A11 (gene 1579)): 50 µM (active)
- AC50 [1]: 13.9 µM (active)
- outcome [2]: inactive
- outcome [3]: inactive
- outcome [4]: inactive
- outcome [5]: inactive
- outcome [6]: inactive
- outcome (CYP3A5 (gene 1577)): inactive
- AC50 [7]: 2.01 µM (active)
- outcome [13]: inactive
- AC50 [8]: 4.63 µM (active)
- outcome [9]: inactive
- outcome [10]: inactive
- outcome [11]: inactive
- outcome [12]: inactive

SMILES: C[N+]1(C)CCCCC1
- outcome (CYP2C8 (gene 1558)): inactive
- outcome (CYP2C9 (gene 1559)): inactive
- outcome (CYP2E1 (gene 1571)): inactive
- outcome (CYP4A11 (gene 1579)): inactive
- outcome [1]: inactive
- outcome [2]: inactive
- outcome [3]: inactive
- outcome [4]: inactive
- outcome [5]: inactive
- outcome [6]: inactive
- outcome (CYP3A5 (gene 1577)): inactive
- outcome [7]: inactive
- outcome [13]: inactive
- outcome [8]: inactive
- outcome [9]: inactive
- outcome [14]: inactive
- outcome [10]: inactive
- outcome [11]: inactive
- outcome [12]: inactive
